“And” between values parts separate entries of the source, which are not always exact repeats. Equal values may be shown once.
System: HL-1
Assay: protection of cardiomyocytes from stress damage, SAR follow-up, cell-based, panel, H9c2 and HL-1, ATP luminescence, set 2 (AID 651871);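 also: cells exposed to stressor for 2 h before ATP readout; reference of the scale not given here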
Conditions: H9c2/HL-1 cardiomyocytes, H2O2 oxidative stress; with H2O2, run 4, at 79 µM (top of the series)

For `COc1ccc2nc(-c3cc(OC)c(OC)c(OC)c3)cc(C(=O)NCC(=O)Nc3ccc(C(C)=O)cc3)c2c1`, the activity (protection/inhibition) was 37.2% and 50%.
Work on `CCOC(=O)c1cccc(NC(=O)CNC(=O)c2cc(-c3cc(OC)c(OC)c(OC)c3)nc3ccccc23)c1` yielded an activity (protection/inhibition) of 25.9%.
In the case of `COc1ccc2c(c1OC)C(=O)N1c3ccccc3C(=O)N(Cc3cccc(Cl)c3Cl)C21` (centres undefined), the activity (protection/inhibition) is reported as 8.81% and -13.3% and 3.82%.
`COc1cc(-c2cc(C(=O)Nc3cccc(C(=O)NCc4ccccc4)c3)c3ccccc3n2)cc(OC)c1OC` gave an activity (protection/inhibition) of 17.9%.
